In PubChem BioAssay AID485314 (National Center for Advancing Translational Sciences (NCATS), 2010):
Screen size: about 340,000 compounds; about 4,500 (1.3%) were called active. About 5% were inconclusive and are not listed. What follows is part of a selection rich in actives, with near analogues and random picks from the rest. A number with no mark means an inactive call. Calls follow the shape of the dose curve; as a rule, active = well fitted inhibition curve with a large enough effect; inconclusive = small, poorly fitted or top-dose-only effect, or another doubt; inactive = no such curve, though single readings can be large or run the other way.

target: DNA polymerase beta (Homo sapiens) (UniProt P06746); assay: qHTS Assay for Inhibitors of DNA Polymerase Beta; settings: Pol beta primer extension/strand displacement, fluorescence kinetic; series mostly up to 114 µM; activity change, negative = inhibition: at the top concentration
How it was run: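 Pol beta (10 nM) was preincubated with compound for 15 min at room temperature. The reaction was then started with 50 nM substrate and read immediately and after a further 10 min at room temperature.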
% is scaled to controls: 0 for no effect and ±100 for the full control effect; potency is read from the fitted curve at half-maximal effect.

Compound | activity change, negative = inhibition | Potency
Cc1cccc(NC(=O)CSc2nc(-c3ccco3)cc(C(F)(F)F)n2)c1C | -2.02% | –
CC(=O)c1ccc(S(=O)(=O)N2CCC3(CC2)OCCO3)cc1 | 8.96% | –
Cc1ccccc1N1CC(C(=O)Nc2nnc(SCCC3OCCO3)s2)CC1=O (centres undefined) | – | 14.1 µM (active)
COc1ccc(OC)c(CNC(=O)CN2C(=O)CCn3nc(-c4cn(C)c5ccccc45)cc32)c1 | -1.15% | –
Cc1c(Cl)cccc1NC(=O)N1CCN(C(=O)c2nsc3ccccc23)CC1 | -0.591% | –
CCC(Sc1nnc(-c2ccc(OC)cc2)c(-c2ccc(OC)cc2)n1)C(=O)NC1CCCCC1 (centres undefined) | 1.49% | –
N#Cc1c(N2CCCCC2)nc(N)c2c(N)nc(SCC(=O)O)cc12 | – | 35.5 µM (active)
Cc1ccc2cc(CN(c3ccc(C)c(C)c3)S(C)(=O)=O)c(=O)[nH]c2c1 | -21.3% | –
O=c1nc2s/c(=C\c3ccco3)c(=O)n2nc1Cc1ccccc1 | – | 14.1 µM (active)
COc1ccc(N2CCN(Cc3nc4c(c(=O)[nH]c(=O)n4C)n3Cc3ccc(Cl)cc3)CC2)cc1 | -17.7% | –
O=C(COC(=O)c1cc(S(=O)(=O)N2CCCCC2)ccc1Cl)NCc1ccco1 | 1.64% | –
O=c1[nH]c(SCc2cccc(F)c2)nc2ccccc12 | 25% | –
CCOc1cccc(-c2nn3c(-c4ccccn4)nnc3s2)c1 | 29.3% | –
COC/C=C/C1=CC2=CC(=O)C(C)(OC(=O)CCC(=O)OC)C(=O)C2=CO1 (centres undefined) | – | 39.8 µM (active)
O=C(COC(=O)c1ccco1)NCc1ccc(Cl)cc1 | -9.59% | –
Cc1ccc(/C=N/NC(=O)CSc2nc3ccccc3o2)cc1 | – | 44.7 µM (active)
CCN(CC)C(=O)CSc1nc2ccsc2c(=O)n1Cc1ccccc1Cl | -18.1% | –
O=C(OCN1C(=O)c2ccccc2C1=O)/C(=C\c1ccco1)NC(=O)c1ccccc1 | 17.1% | –
CC(C)Cn1c(=O)c2ccccc2n2c(-c3cccc(Cl)c3)nnc12 | 23% | –
O=C(CSc1nccn1Cc1ccc(F)cc1)NCc1ccccc1 | 2.98% | –
CCOc1ccccc1C(=O)NC1(C(F)(F)F)C(=O)Nc2c1c(=O)[nH]c(=O)n2-c1ccc(F)cc1 (centres undefined) | 0.604% | –
COc1ccccc1CNC(=O)C(=O)NCC(c1cccs1)S(=O)(=O)c1cccs1 (centres undefined) | 9.72% | –
CN(C)[C@@H]1C(=O)C(C(N)=O)=C(O)[C@@]2(O)C(=O)C3=C(O)c4c(O)ccc(Cl)c4[C@@H](O)[C@H]3C[C@@H]12 | – | 8.91 µM (active)
COc1ccc(N2CCN(C(=O)CSCc3nc(-c4ccccc4Cl)oc3C)CC2)cc1 | -7.35% | –
CC(C)c1cc(C(=O)N/N=C/C(Br)=C/c2ccccc2)n[nH]1 | -7.2% | –

Compound | activity change, negative = inhibition | Potency
Cc1cc(=O)oc2cc(OCC(=O)Nc3nnc(C4CC4)s3)ccc12 | 0.954% | –
CSCCC(NC(=O)c1ccco1)C(=O)OCC(=O)Nc1ncc(Cl)c(C)c1Cl (centres undefined) | -18% | –
CCCN1C(=O)C(O)(CC(=O)c2ccc(CC)cc2)c2cc(Br)ccc21 (centres undefined) | -2.24% | –
COC(=O)C1=C(C)N(c2ccc(Br)cc2)C(=O)/C1=C\c1ccco1 | 23.8% | –
O=C(Nc1ccccc1)c1nnsc1S(=O)(=O)c1ccc(Cl)cc1 | – | 44.7 µM (active)
CCCCCn1c(=O)[nH]c2cc(C(=O)NCCN(C)CCCC)ccc2c1=O | -2.03% | –
COc1ccc(C(=O)/C=C/c2cccnc2)c(OC)c1 | 7.61% | –
COc1ccc(C(=O)NCC(c2ccc(N(C)C)cc2)N2CCc3ccccc32)c(OC)c1 (centres undefined) | 32% | –
CCN(CC)c1ccc(NS(=O)(=O)c2cc(-c3cc(C)no3)ccc2C)c(C)c1 | 7.48% | –
CCc1ccccc1NC(=O)Cc1ccc(NC(=O)N2CCCCc3ccccc32)cc1 | 7.27% | –
Cc1ccc(-c2ccc(CCC(=O)O)n2-c2ccc(C(N)=O)cc2)cc1 | 6.21% | –
Oc1c(C(c2ccc(F)cc2)N2CCN(Cc3ccccc3)CC2)sc2nc(-c3ccco3)nn12 (centres undefined) | -1.89% | –
CC(C)c1nc2oc3c(N4CCN(C)CC4)ncnc3c2c2c1CCC2 | – | 12.6 µM (active)
O=C(Nc1nnc(C2CC(=O)N(c3ccc(Cl)cc3)C2)s1)c1ccco1 (centres undefined) | -0.775% | –
COc1ccc(NS(=O)(=O)c2cc3c4c(c2)CC(=O)N4CCC3)cc1Cl | 1.58% | –
Cc1cccc(NC(=O)c2nnn(CC(=O)Nc3ccc(C(C)C)cc3)c2N)c1C | 26.7% | –
CC1=C(C)C(=O)OC(C(C)C2CCC3C4CC=C5CC(OC6OC(COC7OC(CO)C(O)C(O)C7O)C(O)C(O)C6O)CC(O)C5(C)C4CCC23C)C1 (centres undefined) | 0.697% | –
COc1ccc(/C=C/C(=O)c2ccc(NS(=O)(=O)c3ccc(C)cc3)cc2)cc1O | -14.9% | –
CCOc1ccccc1/C=c1\sc2nc(-c3ccco3)nn2c1=O | – | 11.2 µM (active)
COCCNC(=O)CSc1nc(-c2ccccc2)[nH]c1-c1ccc(C)cc1 | 5.82% | –
CC(=O)Nc1cc(C(=O)NCc2ccc(F)cc2Cl)ccc1Sc1ccc(Cl)cc1 | -16.2% | –
O=C(CSc1ncc(CO)n1Cc1ccc(Cl)cc1)NCc1ccc(F)cc1 | 21.7% | –
COC(=O)c1sc2ncccc2c1-n1c(C)ccc1C | 14.6% | –
CCOC(=O)c1c(NC(=O)c2ccc(S(=O)(=O)N3CCCC(C)C3)cc2)sc2c1CCN(C(C)C)C2 (centres undefined) | -0.886% | –
O=C1CCCC(O)=C1N=Nc1ccc2ncsc2c1 | – | 35.5 µM (active)

Compound | activity change, negative = inhibition | Potency
COc1ccc(-c2noc(CSc3nnc(-c4ccccc4)n3-c3ccc(F)cc3)n2)c(OC)c1 | 2.59% | –
Cc1cccc(N2CCN(S(=O)(=O)c3ccc(-c4cc(C)no4)s3)CC2C)c1 (centres undefined) | 0.87% | –
Cc1cc(C(=O)OCC(=O)N2c3ccccc3NC(=O)C2(C)C)c(C)n1-c1ccccc1 | -0.675% | –
C/C(=N\Nc1ncc(Cl)cc1Cl)c1ccc(S(=O)(=O)NCc2ccco2)cc1 | 13.7% | –
CC(C)c1ccc(NC(=O)Cn2nnc(C(=O)NCCc3ccccc3)c2N)cc1 | – | 7.94 µM (active)
Cn1ccc2cc(S(=O)(=O)N3CCCC(C(=O)NCc4ccccc4F)C3)ccc21 (centres undefined) | 9.68% | –
CCOCCn1c(-c2ccccc2)nc2ccccc21 | -5.52% | –
Oc1cccc(/C=N/Nc2ccc(Cl)nn2)c1O | – | 39.8 µM (active)
COc1ccc2[nH]c(C(=O)N/N=C/c3cc(OC)c(OC)c(OC)c3)cc2c1 | – | 8.91 µM (active)
CC(=O)OC1=C(C(C)=O)N(Cc2ccccc2)S(=O)(=O)c2ccccc21 | 18.8% | –
COc1ccc(Cl)cc1NC(=O)CCC(=O)c1ccc(C)cc1 | 0.944% | –
COc1cccc(C(=O)NC2=NC(c3ccc(N(C)C)cc3)CC(=O)N2)c1 (centres undefined) | 0.969% | –
Cc1ccc(NC(=O)c2ccc3[nH]c(C)cc(=O)c3c2)c(C)c1 | -25% | –
O=C(O)C1=C[C@H](c2cccs2)C[C@H](OCCCCO)O1 | -25.8% | –
CCOC(=O)C1CCN(C(c2ccc(F)cc2)c2sc3nc(-c4ccco4)nn3c2O)CC1 (centres undefined) | 1.93% | –
CS(=O)(=O)N(CC(=O)NCc1ccco1)c1ccc2c(c1)OCO2 | – | 50.1 µM (active)
CCc1ccccc1N(C)C(=O)C1CCCN(c2ncnc3onc(-c4ccc(F)cc4)c23)C1 (centres undefined) | -20.2% | –
Cc1ccc(Cn2c(C)nc3c(c2=O)c2nc4ccccc4nc2n3Cc2ccco2)cc1 | – | 10 µM (active)
CCCCCOc1ccc(/C=C/C(=O)NCCc2nc3ccccc3[nH]2)cc1OC | – | 15.8 µM (active)
O=C(Nc1ccc2nc(SCC(=O)N3CCCc4ccccc43)sc2c1)c1ccc(Cl)cc1 | -10.6% | –
COc1ccc(CNC(=O)c2nnn(CC(=O)Nc3cc(C)cc(C)c3)c2N)cc1 | – | 10 µM (active)
Cc1ccc(NC(=O)CCCn2c(=O)c3cccn3c3ccccc32)cc1Cl | 3.08% | –
CCc1cccc(NC(=O)CN(C)S(=O)(=O)c2ccc3[nH]c4c(c3c2)CCCC4)c1 | 0.243% | –
Brc1ccc2c(c1)NC(c1cccnc1)=NC(c1ccccc1)=N2 | 19.1% | –
Cc1c(C(=O)NCc2ccccc2Br)oc2ccc3c(c12)C(=O)CC(C)(C)O3 | -0.951% | –

Compound | activity change, negative = inhibition | Potency
CC(=O)Nc1ccc(NC(=O)CCCc2nc(-c3ccc(C(C)(C)C)cc3)no2)cc1 | 28.3% | –
NC(=O)c1c(NC(=O)CSc2nnc(-c3ccco3)n2N)sc2c1CCCC2 | – | 39.8 µM (active)
CCCCOc1ccc(CNC(=O)c2ccc3c(c2)N(C)C(=O)C2CCCCN32)cc1 (centres undefined) | 7.82% | –
COc1ccc(S(=O)(=O)n2nc(C)c(S(=O)(=O)N3CCCCCC3)c2C)cc1 | -16.8% | –
COc1cccc(NC(=O)N(Cc2cn(C)c3ccccc23)C2CCCCCC2)c1 | -7.08% | –
CC1CCCN(c2csc3ccc(F)cc3c2=O)C1 (centres undefined) | 13.1% | –
O=C(CSc1nc2ccc(Nc3nc(N4CCOCC4)nc(N4CCOCC4)n3)cc2s1)NCc1ccco1 | -8.34% | –
COc1cccc(CNC(=O)CCc2nc(-c3ccc(C)cc3)no2)c1 | 0.0036% | –
CCOC(=O)c1ccc(S(=O)(=O)N(CCO)Cc2cc3cc(OC)c(OC)cc3[nH]c2=O)cc1 | 0.18% | –
Cc1nc(SCCOc2ccc(Cl)cc2)[nH]c(=O)c1Cc1ccccc1 | 7.28% | –
O=S(=O)(NCCNS(=O)(=O)c1ccccc1)c1ccccc1 | -13.9% | –
c1ccc2cc3c(NCCN4CCOCC4)ccnc3cc2c1 | – | 14.1 µM (active)
Cc1cccc2nc(-c3ccc(Cl)s3)c(Nc3ccc4c(c3)OCCO4)n12 | -14.7% | –
Cc1cc(NC(=O)CSc2nc3cc(Cl)ccc3c(=O)n2Cc2ccco2)no1 | -0.389% | –
CCc1nnc(NC(=O)C2CCCN2S(=O)(=O)c2ccccc2)s1 (centres undefined) | -1.63% | –
O=C(CN1CCN(S(=O)(=O)/C=C/c2ccccc2)CC1)NC(=O)NCc1ccco1 | – | 25.1 µM (active)
O=C(Nc1ccc(NC(=O)c2cccs2)cn1)c1ccco1 | -8.35% | –
O=C(NCCCCCCNC(=O)NCc1ccco1)NCc1ccco1 | 24.2% | –
O=C(CSc1ccc(-c2ccco2)nn1)Nc1cccc(F)c1 | -29.3% | –
CCOc1ccc(OCC)c(NC(=O)CN(c2ccc(C)cc2)S(=O)(=O)c2c(C)n[nH]c2C)c1 | 6.89% | –
CCOc1cccc2cc(-c3cn4c(n3)sc3cc(C)ccc34)c(=O)oc12 | 50.3% | –
N#Cc1c(-c2ccccc2)cc(-c2ccccc2)nc1SCC(=O)O | 28.5% | –
COc1cccc(/C=N/Nc2ccc(Cl)nn2)c1 | -1.22% | –
Cc1nc2c(c(C)nn2-c2ccccc2)c(C)c1CCC(=O)NCCc1ccc(Cl)cc1 | 1.97% | –
